Holding throughout (test): DAPPL (digital affinity profiling via proximity ligation, sequencing); 10 mM Tris-HCl pH 7.5, 50 mM NaCl, 1 mM DTT, 4% glycerol, room temperature, 30 min; GST-TFs on glutathione beads, 16-mer random dsDNA library, 0.1% formaldehyde crosslink after washing; high values mean tight binding
The target of test [1] is T1, FEV (Homo sapiens, UniProt Q99581 1-238).
T1 sequence: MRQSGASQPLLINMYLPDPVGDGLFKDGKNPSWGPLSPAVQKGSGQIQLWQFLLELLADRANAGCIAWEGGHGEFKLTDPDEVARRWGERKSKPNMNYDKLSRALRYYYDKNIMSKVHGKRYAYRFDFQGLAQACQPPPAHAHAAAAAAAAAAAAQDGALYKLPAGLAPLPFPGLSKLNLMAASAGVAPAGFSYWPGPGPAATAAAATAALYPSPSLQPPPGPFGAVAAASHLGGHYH
The following applies: protein: recombinant; tags: N-terminal GST; dsDNA, one strand shown. The essentials: (§1)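 A tag-only sample was pooled with DNA-barcoded human transcription factors that had been expressed in yeast as GST fusions and captured on glutathione beads. The pools were incubated for 30 min at room temperature with 200 nmole of a random double-stranded 16-mer DNA library in Tris/NaCl/DTT/glycerol buffer, then washed, crosslinked with 0.1% formaldehyde, proximity-ligated (BsaI/T4 ligase, 1 h, 37 °C), PCR-amplified and sequenced on an Illumina NextSeq500. Binding signal is each hexamer's read frequency for a factor divided by its frequency for the tag-only sample.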

Test [2] addresses ETV5 (Homo sapiens, UniProt P41161 1-510). The following applies: protein: recombinant; tags: N-terminal GST; dsDNA, one strand shown. The essentials: as §1
Test [3] has as its target HSF1 (Homo sapiens, UniProt Q00613 1-529). The following applies: protein: recombinant; tags: N-terminal GST; chain copies: 3; dsDNA, one strand shown. The essentials: as §1
The target of test [4] is T2, SPIC (Homo sapiens, UniProt Q8N5J4 1-248).
T2 sequence: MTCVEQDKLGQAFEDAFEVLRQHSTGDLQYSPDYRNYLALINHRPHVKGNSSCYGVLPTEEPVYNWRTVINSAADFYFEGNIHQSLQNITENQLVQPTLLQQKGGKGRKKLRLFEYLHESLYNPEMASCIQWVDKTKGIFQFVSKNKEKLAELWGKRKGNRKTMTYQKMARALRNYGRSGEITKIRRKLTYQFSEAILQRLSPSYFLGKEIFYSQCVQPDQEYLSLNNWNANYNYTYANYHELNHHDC
The following applies: protein: recombinant; tags: N-terminal GST; dsDNA, one strand shown. Summed up:
as §1

For test [5], the target named is ELF4 (Homo sapiens, UniProt Q99607 1-663). The following applies: protein: recombinant; tags: N-terminal GST; dsDNA, one strand shown. The essentials: as §1
Test [6] addresses T3, ELK4 (Homo sapiens, UniProt P28324-2 1-405).
T3 sequence: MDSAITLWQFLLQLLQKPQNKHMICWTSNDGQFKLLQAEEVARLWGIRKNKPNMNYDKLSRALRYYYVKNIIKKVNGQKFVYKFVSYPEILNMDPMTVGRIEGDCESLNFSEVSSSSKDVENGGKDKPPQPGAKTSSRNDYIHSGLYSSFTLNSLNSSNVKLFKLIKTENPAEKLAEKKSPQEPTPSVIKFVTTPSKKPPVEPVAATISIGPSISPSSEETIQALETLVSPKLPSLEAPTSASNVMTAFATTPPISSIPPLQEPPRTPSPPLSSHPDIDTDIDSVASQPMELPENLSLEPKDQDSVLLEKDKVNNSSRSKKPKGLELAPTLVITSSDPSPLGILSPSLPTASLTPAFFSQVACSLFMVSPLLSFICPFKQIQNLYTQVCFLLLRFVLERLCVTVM
The following applies: protein: recombinant; tags: N-terminal GST; dsDNA, one strand shown. The essentials: as §1

Test [7] addresses T4, ETV2 (Homo sapiens, UniProt O00321 1-342).
T4 sequence: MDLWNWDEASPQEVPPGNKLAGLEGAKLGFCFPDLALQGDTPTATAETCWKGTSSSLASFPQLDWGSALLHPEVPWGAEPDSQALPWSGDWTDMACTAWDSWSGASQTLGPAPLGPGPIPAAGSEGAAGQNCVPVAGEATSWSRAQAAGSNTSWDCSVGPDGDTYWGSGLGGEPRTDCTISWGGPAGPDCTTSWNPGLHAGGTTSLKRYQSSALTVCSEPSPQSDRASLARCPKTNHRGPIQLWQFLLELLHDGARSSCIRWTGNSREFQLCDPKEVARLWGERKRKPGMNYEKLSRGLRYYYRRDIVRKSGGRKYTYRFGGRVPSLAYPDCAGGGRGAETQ
The following applies: protein: recombinant; tags: N-terminal GST; dsDNA, one strand shown. Summed up:
as §1

The target of test [8] is T5, ELF3 (Homo sapiens, UniProt P78545 1-371).
T5 sequence: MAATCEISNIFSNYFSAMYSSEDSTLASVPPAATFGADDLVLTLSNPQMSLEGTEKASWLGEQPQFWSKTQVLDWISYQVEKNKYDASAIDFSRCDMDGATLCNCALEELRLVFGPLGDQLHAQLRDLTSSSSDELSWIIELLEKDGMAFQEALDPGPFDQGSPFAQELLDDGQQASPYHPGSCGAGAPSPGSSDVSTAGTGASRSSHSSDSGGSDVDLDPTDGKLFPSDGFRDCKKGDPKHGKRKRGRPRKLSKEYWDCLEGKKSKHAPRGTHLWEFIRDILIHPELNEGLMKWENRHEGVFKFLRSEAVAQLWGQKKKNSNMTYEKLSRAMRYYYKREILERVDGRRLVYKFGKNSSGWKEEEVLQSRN
The following applies: protein: recombinant; tags: N-terminal GST; dsDNA, one strand shown. The essentials:
as §1

Test [9] deals with CRX (Homo sapiens, UniProt O43186 1-299). The following applies: protein: recombinant; tags: N-terminal GST; dsDNA, one strand shown. Summed up:
as §1

Test [10] has as its target ETV1 (Homo sapiens, UniProt P50549 1-477). The following applies: protein: recombinant; tags: N-terminal GST; dsDNA, one strand shown. Summed up:
as §1

For test [11], the target named is T6, ERF (Homo sapiens, UniProt P50548 1-548).
T6 sequence: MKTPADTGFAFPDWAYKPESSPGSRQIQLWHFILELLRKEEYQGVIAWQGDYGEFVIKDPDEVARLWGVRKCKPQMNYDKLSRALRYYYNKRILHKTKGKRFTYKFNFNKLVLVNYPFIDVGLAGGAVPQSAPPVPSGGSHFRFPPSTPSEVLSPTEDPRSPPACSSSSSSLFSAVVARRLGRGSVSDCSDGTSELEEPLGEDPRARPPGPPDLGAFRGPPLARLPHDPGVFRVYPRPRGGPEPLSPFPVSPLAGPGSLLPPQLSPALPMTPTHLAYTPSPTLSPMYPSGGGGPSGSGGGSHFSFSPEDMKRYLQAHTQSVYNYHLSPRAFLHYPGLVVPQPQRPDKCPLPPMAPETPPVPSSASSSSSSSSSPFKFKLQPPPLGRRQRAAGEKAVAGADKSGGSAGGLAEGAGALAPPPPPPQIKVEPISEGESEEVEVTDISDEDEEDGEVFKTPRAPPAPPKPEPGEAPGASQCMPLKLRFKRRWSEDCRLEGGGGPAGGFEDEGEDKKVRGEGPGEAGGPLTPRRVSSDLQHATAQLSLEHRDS
The following applies: protein: recombinant; tags: N-terminal GST; dsDNA, one strand shown. The essentials:
as §1

For test [12], the target named is T7, ETV3L (Homo sapiens, UniProt Q6ZN32 1-361).
T7 sequence: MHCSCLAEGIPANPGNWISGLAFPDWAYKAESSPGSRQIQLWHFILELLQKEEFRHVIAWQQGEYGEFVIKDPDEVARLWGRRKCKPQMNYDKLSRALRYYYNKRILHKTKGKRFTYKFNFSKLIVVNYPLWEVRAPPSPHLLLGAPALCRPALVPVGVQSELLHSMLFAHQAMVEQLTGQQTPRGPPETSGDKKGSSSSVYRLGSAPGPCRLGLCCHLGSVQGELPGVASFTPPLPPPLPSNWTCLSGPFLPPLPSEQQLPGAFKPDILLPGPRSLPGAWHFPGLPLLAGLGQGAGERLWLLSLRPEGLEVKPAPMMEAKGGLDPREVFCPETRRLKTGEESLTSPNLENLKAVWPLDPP
The following applies: protein: recombinant; tags: N-terminal GST; dsDNA, one strand shown. Summed up:
as §1

Test [13] has as its target T8, ETS2 (Homo sapiens, UniProt P15036 1-469).
T8 sequence: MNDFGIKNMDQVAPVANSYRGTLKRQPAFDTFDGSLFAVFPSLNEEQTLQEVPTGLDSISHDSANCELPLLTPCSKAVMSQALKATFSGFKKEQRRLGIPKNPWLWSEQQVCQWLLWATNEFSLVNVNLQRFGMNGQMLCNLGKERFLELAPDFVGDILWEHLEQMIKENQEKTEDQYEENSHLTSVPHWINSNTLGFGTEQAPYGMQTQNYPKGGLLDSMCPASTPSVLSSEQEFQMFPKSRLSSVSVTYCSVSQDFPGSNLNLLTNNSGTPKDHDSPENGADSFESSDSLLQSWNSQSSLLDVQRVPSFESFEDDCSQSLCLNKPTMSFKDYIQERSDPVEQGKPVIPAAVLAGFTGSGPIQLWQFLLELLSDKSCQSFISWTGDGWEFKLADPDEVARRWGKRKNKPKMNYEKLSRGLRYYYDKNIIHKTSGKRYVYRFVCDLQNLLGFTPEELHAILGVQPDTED
The following applies: protein: recombinant; tags: N-terminal GST; dsDNA, one strand shown. Summed up: as §1

The target in test [14] is T9, SPDEF (Homo sapiens, UniProt O95238 1-335).
T9 sequence: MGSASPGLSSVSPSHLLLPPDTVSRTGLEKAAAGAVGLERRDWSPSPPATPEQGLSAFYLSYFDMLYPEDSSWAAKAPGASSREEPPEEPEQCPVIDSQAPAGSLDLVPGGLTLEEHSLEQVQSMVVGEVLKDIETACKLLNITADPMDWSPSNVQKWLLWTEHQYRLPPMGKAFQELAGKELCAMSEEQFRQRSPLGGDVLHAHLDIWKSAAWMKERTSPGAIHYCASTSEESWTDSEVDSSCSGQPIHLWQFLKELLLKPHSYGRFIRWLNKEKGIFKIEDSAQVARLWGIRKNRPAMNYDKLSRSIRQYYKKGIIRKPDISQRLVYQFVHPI
The following applies: protein: recombinant; tags: N-terminal GST; dsDNA, one strand shown. Summed up: as §1

Test [15] has as its target T10, ETV7 (Homo sapiens, UniProt Q9Y603 1-341).
T10 sequence: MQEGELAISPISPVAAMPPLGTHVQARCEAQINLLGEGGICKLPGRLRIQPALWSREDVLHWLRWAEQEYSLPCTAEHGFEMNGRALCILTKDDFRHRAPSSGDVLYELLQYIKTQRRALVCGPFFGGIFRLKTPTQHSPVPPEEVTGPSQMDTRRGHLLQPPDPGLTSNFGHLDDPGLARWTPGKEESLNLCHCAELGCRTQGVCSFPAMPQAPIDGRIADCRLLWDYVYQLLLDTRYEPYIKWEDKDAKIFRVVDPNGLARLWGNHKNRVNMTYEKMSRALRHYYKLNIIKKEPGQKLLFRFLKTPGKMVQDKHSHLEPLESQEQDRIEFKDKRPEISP
The following applies: protein: recombinant; tags: N-terminal GST; dsDNA, one strand shown. The essentials:
as §1

The target of test [16] is T11, ELF5 (Homo sapiens, UniProt Q9UKW6-2 1-255).
T11 sequence: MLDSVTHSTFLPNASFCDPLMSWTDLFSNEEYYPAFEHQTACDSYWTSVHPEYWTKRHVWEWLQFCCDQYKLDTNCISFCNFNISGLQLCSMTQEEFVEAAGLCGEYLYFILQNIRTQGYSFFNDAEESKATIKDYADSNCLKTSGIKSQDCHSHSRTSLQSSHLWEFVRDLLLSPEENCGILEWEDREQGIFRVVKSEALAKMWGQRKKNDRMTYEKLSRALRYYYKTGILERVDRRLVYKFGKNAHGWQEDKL
The following applies: protein: recombinant; tags: N-terminal GST; dsDNA, one strand shown. Summed up: as §1

The target in test [17] is T12, ETV3 (Homo sapiens, UniProt P41162-2 1-143).
T12 sequence: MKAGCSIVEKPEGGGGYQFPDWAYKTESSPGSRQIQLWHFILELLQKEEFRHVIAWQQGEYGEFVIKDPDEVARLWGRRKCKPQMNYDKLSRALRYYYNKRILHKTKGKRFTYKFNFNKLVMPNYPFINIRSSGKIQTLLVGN
The following applies: protein: recombinant; tags: N-terminal GST; dsDNA, one strand shown. Summed up: as §1

In test [18] the target is ETV6 (Homo sapiens, UniProt P41212 1-452). The following applies: protein: recombinant; tags: N-terminal GST; dsDNA, one strand shown. Summed up:
as §1

Sequence of ETV1 (P50549 whole entry): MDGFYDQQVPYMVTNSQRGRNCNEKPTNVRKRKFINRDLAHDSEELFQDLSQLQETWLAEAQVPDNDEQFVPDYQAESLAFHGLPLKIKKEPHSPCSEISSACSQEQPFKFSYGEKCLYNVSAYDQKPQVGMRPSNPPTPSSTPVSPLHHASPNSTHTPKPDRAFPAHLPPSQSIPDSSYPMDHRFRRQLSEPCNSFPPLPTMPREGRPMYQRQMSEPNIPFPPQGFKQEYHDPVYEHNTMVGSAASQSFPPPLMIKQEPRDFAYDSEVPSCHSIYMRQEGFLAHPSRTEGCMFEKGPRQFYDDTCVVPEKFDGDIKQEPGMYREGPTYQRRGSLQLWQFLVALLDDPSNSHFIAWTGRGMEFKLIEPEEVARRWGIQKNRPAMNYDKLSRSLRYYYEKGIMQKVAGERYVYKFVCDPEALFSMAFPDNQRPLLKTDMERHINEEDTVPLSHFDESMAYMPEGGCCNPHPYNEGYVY
Sequence of HSF1 (Q00613 whole entry): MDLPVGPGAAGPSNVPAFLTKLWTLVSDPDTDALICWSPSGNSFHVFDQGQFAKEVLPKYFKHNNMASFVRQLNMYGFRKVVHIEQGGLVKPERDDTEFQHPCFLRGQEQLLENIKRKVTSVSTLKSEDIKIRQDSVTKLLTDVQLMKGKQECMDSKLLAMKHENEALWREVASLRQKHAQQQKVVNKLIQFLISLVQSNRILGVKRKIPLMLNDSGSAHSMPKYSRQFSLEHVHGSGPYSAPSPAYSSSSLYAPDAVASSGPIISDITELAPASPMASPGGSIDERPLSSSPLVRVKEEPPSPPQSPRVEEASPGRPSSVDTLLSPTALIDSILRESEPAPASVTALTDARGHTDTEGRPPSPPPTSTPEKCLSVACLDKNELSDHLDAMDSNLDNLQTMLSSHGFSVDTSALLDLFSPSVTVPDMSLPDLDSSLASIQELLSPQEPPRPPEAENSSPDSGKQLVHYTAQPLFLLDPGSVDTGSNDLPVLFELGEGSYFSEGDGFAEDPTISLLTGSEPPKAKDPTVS
Sequence of ETV6 (P41212 whole entry): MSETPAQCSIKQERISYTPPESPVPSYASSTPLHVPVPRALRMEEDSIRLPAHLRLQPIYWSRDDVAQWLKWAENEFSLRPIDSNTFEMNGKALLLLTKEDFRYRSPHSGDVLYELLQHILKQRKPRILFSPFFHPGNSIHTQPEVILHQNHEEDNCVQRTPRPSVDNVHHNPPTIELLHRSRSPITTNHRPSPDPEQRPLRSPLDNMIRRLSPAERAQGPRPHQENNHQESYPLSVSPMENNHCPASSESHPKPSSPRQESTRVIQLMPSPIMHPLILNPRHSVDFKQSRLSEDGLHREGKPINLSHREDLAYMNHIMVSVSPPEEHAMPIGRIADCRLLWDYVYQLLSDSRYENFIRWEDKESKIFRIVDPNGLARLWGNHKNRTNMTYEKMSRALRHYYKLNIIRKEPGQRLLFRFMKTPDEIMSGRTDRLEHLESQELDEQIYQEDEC
Sequence of CRX (O43186 whole entry): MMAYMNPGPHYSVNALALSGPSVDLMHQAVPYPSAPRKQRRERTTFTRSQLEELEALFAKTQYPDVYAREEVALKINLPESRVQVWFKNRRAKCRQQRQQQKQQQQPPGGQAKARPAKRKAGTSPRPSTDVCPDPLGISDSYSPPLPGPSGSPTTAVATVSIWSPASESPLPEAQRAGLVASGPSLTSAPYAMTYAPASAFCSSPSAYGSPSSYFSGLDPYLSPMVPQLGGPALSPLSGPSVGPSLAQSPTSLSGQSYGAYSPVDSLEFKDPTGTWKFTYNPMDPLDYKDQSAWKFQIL
Sequence of ELF4 (Q99607 whole entry): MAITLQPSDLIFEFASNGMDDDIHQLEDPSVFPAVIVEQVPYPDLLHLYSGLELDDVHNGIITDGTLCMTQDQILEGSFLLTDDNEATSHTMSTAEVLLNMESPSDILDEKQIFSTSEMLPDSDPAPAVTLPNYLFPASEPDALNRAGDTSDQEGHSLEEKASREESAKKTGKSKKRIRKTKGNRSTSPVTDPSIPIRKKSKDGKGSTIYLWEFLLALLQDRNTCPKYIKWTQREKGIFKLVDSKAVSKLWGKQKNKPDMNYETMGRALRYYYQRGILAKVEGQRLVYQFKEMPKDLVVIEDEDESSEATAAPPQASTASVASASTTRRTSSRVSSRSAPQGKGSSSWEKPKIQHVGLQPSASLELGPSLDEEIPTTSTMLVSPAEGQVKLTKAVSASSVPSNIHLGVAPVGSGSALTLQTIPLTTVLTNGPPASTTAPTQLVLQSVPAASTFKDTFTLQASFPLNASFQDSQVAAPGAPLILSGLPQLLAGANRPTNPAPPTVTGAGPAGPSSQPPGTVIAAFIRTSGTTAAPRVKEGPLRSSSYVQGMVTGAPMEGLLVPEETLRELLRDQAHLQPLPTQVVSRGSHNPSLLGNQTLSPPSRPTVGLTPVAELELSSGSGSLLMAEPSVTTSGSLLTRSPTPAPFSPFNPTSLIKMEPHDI
Sequence of ETV5 (P41161 whole entry): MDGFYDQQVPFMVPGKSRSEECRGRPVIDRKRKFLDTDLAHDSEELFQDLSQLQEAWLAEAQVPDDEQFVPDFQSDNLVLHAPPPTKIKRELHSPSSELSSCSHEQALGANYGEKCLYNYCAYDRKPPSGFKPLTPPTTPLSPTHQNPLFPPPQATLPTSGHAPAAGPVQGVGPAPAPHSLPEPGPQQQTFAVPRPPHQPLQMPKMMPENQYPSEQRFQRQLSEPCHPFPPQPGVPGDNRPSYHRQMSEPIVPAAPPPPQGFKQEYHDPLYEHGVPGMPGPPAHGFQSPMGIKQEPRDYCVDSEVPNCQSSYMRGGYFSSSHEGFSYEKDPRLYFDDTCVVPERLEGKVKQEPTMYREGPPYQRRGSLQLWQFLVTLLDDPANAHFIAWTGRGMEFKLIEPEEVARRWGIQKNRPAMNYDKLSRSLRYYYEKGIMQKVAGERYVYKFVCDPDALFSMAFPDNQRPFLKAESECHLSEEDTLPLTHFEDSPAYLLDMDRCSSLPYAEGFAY

With AACACT, the binding signal in test [1] was 1.26 fold enrichment (6-mer frequency, TF over GST control); in test [2], 1.28 fold enrichment (6-mer frequency, TF over GST control); in test [3], 1.18 fold enrichment (6-mer frequency, TF over GST control); in test [4], 1.52 fold enrichment (6-mer frequency, TF over GST control); in [5], 1.3 fold enrichment (6-mer frequency, TF over GST control); in test [6], 1.29 fold enrichment (6-mer frequency, TF over GST control). The binding signal in test [7] is 1.26 fold enrichment (6-mer frequency, TF over GST control); in test [8] it was 1.23 fold enrichment (6-mer frequency, TF over GST control); in test [9] it was 1.14 fold enrichment (6-mer frequency, TF over GST control); in [10] it was 1.25 fold enrichment (6-mer frequency, TF over GST control); in test [11], 1.21 fold enrichment (6-mer frequency, TF over GST control); in [12] it was 1.3 fold enrichment (6-mer frequency, TF over GST control). Also, the binding signal is 1.37 fold enrichment (6-mer frequency, TF over GST control) in test [13]; 1.22 fold enrichment (6-mer frequency, TF over GST control) in test [14]; 1.32 fold enrichment (6-mer frequency, TF over GST control) in [15]; 1.34 fold enrichment (6-mer frequency, TF over GST control) in test [16]; 1.29 fold enrichment (6-mer frequency, TF over GST control) in test [17]; 1.4 fold enrichment (6-mer frequency, TF over GST control) in test [18].

The record behind these values is paper PMC7862700, “An all-to-all approach to the identification of sequence-specific readers for epigenetic DNA modifications on cytosine”.
